High-throughput results (PubChem BioAssay)
C diff growth = inhibitors of Clostridium difficile growth; Clostridium difficile clinical isolate growth, OD600, 24 h; hits give low values; growth activity, negative = inhibition, % at 16 µg/mL (by protocol); 0.25% of 86,000 active;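 active = mean growth activity at or below -80% and every replicate also at or below -80%; inconclusive = mean at or below -80% but some replicate above -80%; inactive = mean growth activity above -80%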
Pf Dd2 growth = blocks growth of Plasmodium falciparum Dd2 parasites. P. falciparum Dd2 growth, SYBR Green, 72 h; hits give low values. activity change, % at 10 µM. 2.3% of 94,000 active; in the data active = activity change below about -80%; inconclusive = no clear call, values can overlap the other calls
T cruzi growth-1 = inhibitors of T. cruzi proliferation; AID 624255; inhibition, % at 8.34 µM; 5.9% of 77,000 active; T. cruzi beta-gal in NIH3T3, GalScreen luminescence, 90 h;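 active = mean inhibition above about 93%, with at least 55% of replicates each passing it, limit read from the data, passing the limit was not always enough; inconclusive = only one of those two conditions holds; inactive = neither condition holds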
T cruzi growth-2 = inhibitors of T. cruzi proliferation; shares compounds with T cruzi growth-1; AID 651739; inhibition, % at 8.35 µM; T. cruzi beta-gal in NIH3T3, GalScreen luminescence, 90 h; 72% of 5,600 active;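 active = mean replicate inhibition above about 95% and at least 55% of replicates individually reaching it, limit read from the data; inconclusive = only one of the two criteria is met; inactive = neither criterion is met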
T cruzi growth-3 = inhibitors of T. cruzi proliferation. shares compounds with T cruzi growth-1. T. cruzi beta-gal in NIH3T3, GalScreen luminescence, 90 h. inhibition, % at 2.09 µM. 21% of 5,600 active. AID 651740;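 active = mean inhibition above about 95%, with at least 55% of replicates also reaching it, limit read from the data; inconclusive = meets just one of the two conditions; inactive = meets neither condition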
3T3 cytotox = kills mouse NIH/3T3 fibroblasts; NIH/3T3 viability, CellTiter-Glo ATP luminescence, 90 h; cytotoxicity (signal decrease), % at 8.35 µM; shares compounds with T cruzi growth-1; 14% of 5,600 active;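 active = mean signal decrease across replicates above about 35% based on untreated-well scatter, with enough replicates individually passing, limit read from the data; inconclusive = no rule stated though some were filed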
3T3 cytotox 2 = NIH/3T3 (mouse) viability loss. shares compounds with T cruzi growth-1. NIH/3T3 viability, CellTiter-Glo ATP luminescence, 90 h. inhibition, % at 24.9 µM. 56% of 5,600 active;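 active = mean loss of cell viability signal at or above a set limit, and enough replicates individually reaching it; inconclusive = meets only the mean limit or only the replicate share; inactive = meets neither condition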
Of the large screens only hits and unclear results are named; the others gave an inactive call (follow-up assays come after a bar, where shown); ! = a repeat was not active. Sampled rows, rich in hits. Any-hit rate of the full collection: about 6.7%.

C[C@@H]1CN([C@@H](C)CO)C(=O)c2cc(C#Cc3ccccc3F)cnc2O[C@H]1CN(C)C(=O)Cc1ccncc1	none
Cc1ccc(S(=O)(=O)N2CC[C@H]3[C@@H](CO)N(C)c4ccc(-c5ccccc5F)cc4[C@H]32)cc1	none
COc1ccc(CN(C)C[C@@H]2OCCCC[C@@H](C)Oc3ccc(NC(=O)Nc4ccc(F)cc4)cc3C(=O)N([C@H](C)CO)C[C@@H]2C)cc1	none
C[C@H]1CN([C@@H](C)CO)C(=O)Cc2cc(NS(=O)(=O)c3ccc(F)cc3)ccc2O[C@H]1CN(C)S(=O)(=O)c1ccc(Cl)cc1	none
O=C(NC1CCCC1)N1CC2(C1)[C@H](c1ccccc1)[C@@H](CO)N2CC1CCOCC1	none (no result: T cruzi growth-1)
C[C@@H]1CN([C@H](C)CO)C(=O)c2cc(N(C)C)ccc2O[C@@H]1CN(C)C(=O)Nc1ccc(F)cc1	none
C[C@@H]1CN([C@H](C)CO)C(=O)c2cc(NC(=O)Nc3cccc4ccccc34)ccc2O[C@@H](C)CCCCO[C@H]1CN(C)C(=O)c1ccccc1	none
O=C(C[C@H]1CC[C@H]2[C@@H](COC[C@H](O)CN2S(=O)(=O)c2ccc(F)cc2)O1)NCc1ccc(Cl)c(Cl)c1	none
C/C=C/c1cnc2c(c1)C(=O)N([C@@H](C)CO)C[C@@H](C)[C@@H](CN(C)Cc1ccncc1)O2	none
Cc1ccc(S(=O)(=O)Nc2ccc3c(c2)CC(=O)N([C@H](C)CO)C[C@@H](C)[C@@H](CN(C)Cc2ccc4c(c2)OCO4)O3)cc1	none
COc1ccccc1-c1ccc2c(c1)O[C@H](CN(C)S(=O)(=O)c1ccccc1)[C@H](C)CN([C@@H](C)CO)S2(=O)=O	T cruzi growth-1 inconclusive | T cruzi growth-2 103 | T cruzi growth-3 inactive | 3T3 cytotox inactive | 3T3 cytotox 2 44
Cc1noc(C)c1S(=O)(=O)N(C)C[C@@H]1Oc2ccc(NS(=O)(=O)c3ccc(Cl)cc3)cc2C(=O)N([C@H](C)CO)C[C@@H]1C	none
COc1cccc(S(=O)(=O)Nc2ccc3c(c2)[C@@H]2C[C@@H](CC(=O)NCCc4ccccc4)O[C@@H](CO)[C@@H]2O3)c1	none (no result: C diff growth)
C[C@@H]1CN([C@@H](C)CO)C(=O)CCCn2cc(nn2)CO[C@H]1CN(C)S(=O)(=O)c1ccc2ccccc2c1	T cruzi growth-1 125! | T cruzi growth-2 inactive | T cruzi growth-3 inactive | 3T3 cytotox inactive | 3T3 cytotox 2 inactive
COC(=O)[C@@H]1[C@@H](CO)[C@@H]2Cn3c(ccc(C4=CCCCC4)c3=O)[C@@H]2N1C(=O)C1CCC1	none
C[C@@H]1CN([C@@H](C)CO)C(=O)c2cccc(NC(=O)c3nc4ccccc4s3)c2O[C@H]1CN(C)Cc1ccc(C(=O)O)cc1	none
CO[C@@H](CN(C)C(=O)Nc1ccc(F)cc1)[C@@H](C)CN(Cc1ccccc1Cl)[C@H](C)CO	none (no result: C diff growth)
COc1cccc(S(=O)(=O)N(C)C[C@H]2OCc3cn(nn3)CCCC(=O)N([C@H](C)CO)C[C@@H]2C)c1	T cruzi growth-1 inconclusive | T cruzi growth-2 inactive | T cruzi growth-3 inactive | 3T3 cytotox inactive | 3T3 cytotox 2 inactive
C[C@@H]1CCCCO[C@H](CN(C)Cc2ccc3c(c2)OCO3)[C@H](C)CN([C@H](C)CO)C(=O)c2cc(NC(=O)Nc3ccc(C(F)(F)F)cc3)ccc2O1	Pf Dd2 growth inconclusive, T cruzi growth-1 inconclusive | T cruzi growth-2 96 | T cruzi growth-3 116 | 3T3 cytotox inconclusive | 3T3 cytotox 2 95
CC(C)C#Cc1cnc2c(c1)C(=O)N([C@H](C)CO)C[C@H](C)[C@@H](CN(C)Cc1cccc(F)c1)O2	none
COc1ccc(NC(=O)N[C@@H]2CC[C@@H](CCNC(=O)c3ccccc3F)O[C@@H]2CO)cc1	none
CCCC#Cc1ccc([C@H]2[C@H]3CN(CC4CC4)CCCCN3[C@H]2CO)cc1	none
COCC#Cc1cnc2c(c1)C(=O)N([C@H](C)CO)C[C@@H](C)[C@H](CN(C)C(=O)Nc1cccc(F)c1)O2	none
N#Cc1cccc(-c2ccc3c(c2)[C@H]2[C@H](CCN2S(=O)(=O)c2ccccc2F)[C@@H](CO)N3)c1	T cruzi growth-1 107.3 | T cruzi growth-2 inconclusive | T cruzi growth-3 inactive | 3T3 cytotox inactive | 3T3 cytotox 2 55.2
C[C@@H]1CN([C@@H](C)CO)S(=O)(=O)c2ccc(-c3ccc(C#N)cc3)cc2O[C@@H]1CN(C)CC1CC1	none
C[C@@H]1CN([C@@H](C)CO)S(=O)(=O)c2ccc(C3=CCCCC3)cc2O[C@H]1CN(C)Cc1ccncc1	T cruzi growth-1 114 | T cruzi growth-2 95 | T cruzi growth-3 107 | 3T3 cytotox 46 | 3T3 cytotox 2 95
Cc1ccc(-c2ccc3c(c2)O[C@H](CN(C)C(=O)Nc2ccc(F)cc2)[C@H](C)CN([C@H](C)CO)S3(=O)=O)cc1	T cruzi growth-1 122 | T cruzi growth-2 110 | T cruzi growth-3 inactive | 3T3 cytotox inactive | 3T3 cytotox 2 66
COc1ccc(NC(=O)Nc2ccc3c(c2)C(=O)N([C@H](C)CO)C[C@@H](C)[C@H](CN(C)S(=O)(=O)c2ccc(Cl)cc2)OCCCC[C@H](C)O3)cc1	T cruzi growth-1 104 | T cruzi growth-2 110 | T cruzi growth-3 102 | 3T3 cytotox inactive | 3T3 cytotox 2 inactive
C/C=C/c1ccc([C@@H]2[C@@H](CN(CC)C(=O)CC)N(C(C)=O)[C@H]2CO)cc1	none
C[C@H]1CN([C@@H](C)CO)S(=O)(=O)c2ccc(C#Cc3ccc(F)cc3)cc2O[C@H]1CN(C)C(=O)c1ccccn1	T cruzi growth-1 inconclusive | T cruzi growth-2 108 | T cruzi growth-3 inactive | 3T3 cytotox inactive | 3T3 cytotox 2 inactive
CNC[C@H]1Oc2c(NC(=O)C3CC3)cccc2C(=O)N([C@H](C)CO)C[C@H]1C	none
C/C=C/c1cccc(-c2nc(C(=O)NCc3ccncc3)cc3c2[C@@H](CCO)N([S@](=O)C(C)(C)C)C3)c1	none (no result: T cruzi growth-1)
C[C@H](CO)N1C[C@H](C)[C@H](CN(C)S(=O)(=O)c2ccc(F)cc2)OCCCC[C@H](C)Oc2ccc(NC(=O)Nc3ccc(C(F)(F)F)cc3)cc2C1=O	none (no result: C diff growth)
C[C@H](CO)N1C[C@H](C)[C@H](CN(C)C(=O)Nc2cccc3ccccc23)Oc2ncc(C#Cc3cccc(F)c3)cc2C1=O	none (no result: C diff growth)
C[C@H]1CN([C@@H](C)CO)S(=O)(=O)c2ccc(Br)cc2O[C@@H]1CN(C)S(=O)(=O)c1ccccc1	none (no result: T cruzi growth-1)
C[C@@H]1CN([C@@H](C)CO)C(=O)c2cc(NS(C)(=O)=O)ccc2O[C@@H](C)CCCCO[C@H]1CN(C)C(=O)NC1CCCCC1	none (no result: T cruzi growth-1)
Cc1ccccc1S(=O)(=O)N1CC[C@@H]2[C@@H](CO)N(C)c3ccc(-c4ccccc4)cc3[C@@H]21	T cruzi growth-1 inconclusive | T cruzi growth-2 111 | T cruzi growth-3 108 | 3T3 cytotox inactive | 3T3 cytotox 2 104
COc1ccc(NC(=O)Nc2ccc3c(c2)C(=O)N([C@H](C)CO)C[C@@H](C)[C@@H](CN(C)S(=O)(=O)c2ccc(Cl)cc2)OCCCC[C@@H](C)O3)cc1	none (no result: T cruzi growth-1)
CCC(=O)N(C)C[C@@H]1Oc2cc(C#Cc3ccncc3)ccc2S(=O)(=O)N([C@@H](C)CO)C[C@H]1C	none
COc1ccc(CN(C)C[C@@H]2OCCCC[C@@H](C)Oc3ccc(NC(=O)Nc4ccc(F)cc4)cc3C(=O)N([C@H](C)CO)C[C@H]2C)cc1	T cruzi growth-1 inconclusive | T cruzi growth-2 97 | T cruzi growth-3 111 | 3T3 cytotox inactive | 3T3 cytotox 2 105
